Only some compounds are listed: those with a hit (about 3.9% of all), similar ones and a draw of the others.
3CLpro inhibitor – SARS-CoV 3CLpro protease inhibitors, primary screen, biochemical, quenched FRET; Replicase polyprotein 1ab (Severe acute respiratory syndrome coronavirus), P0C6X7; recombinant SARS-CoV 3CLpro, quenched FRET peptide cleavage; inhibition, % at 6 µM; hit rate 0.14% among 290,000; in the data active = inhibition above about 12%
CCHFV vOTU inh – CCHFV vOTU protease inhibitors, primary screen, biochemical, Pep-AMC substrate, fluorescence; Crimean-Congo hemorrhagic fever virus L polyprotein viral ovarian tumor (vOTU) protease …; hit rate 0.55% among 370,000; AID 651958, 2012; inhibition, % at 11.5 µM; in the data active = inhibition above about 30%
BoNT-F LC inh – BoNT/F light chain protease inhibitors, primary screen, biochemical, flow cytometry, MLPCN library. Multiplex microsphere protease cleavage assay. inhibition, % at 10 µM. hit rate 0.22% among 360,000. AID 588497, 2011; in the data active = inhibition above about 35%, passing the limit was not always enough; inconclusive = no clear call, values can overlap the other calls
Autofluor counter – flagged as autofluorescent in microsphere protease counterscreen; compound autofluorescence counterscreen, microsphere flow cytometry; active compounds read high; fluorescence intensity (test concentration not listed); hit rate 3.1% among 360,000; AID 624483; in the data active = fluorescence intensity above about 16000; inconclusive = no clear call, values can overlap the other calls
BoNT A protease – BoNT/A light chain protease inhibitors, primary screen, biochemical, flow cytometry, MLPCN library | hit rate 0.17% among 360,000 | multiplex microsphere protease substrate cleavage | Botulinum neurotoxin type A light chain protease (Clostridium botulinum A str. ATCC 3502) | AID 588499, 2011 | inhibition, % at 10 µM
Anthrax LF inh2 – Bacillus anthracis LF protease inhibitors, primary screen, biochemical, multiplex microsphere, MLPCN library | AID 588501, 2011 | inhibition, % at 10 µM | multiplex microsphere protease cleavage assay | hit rate 0.12% among 360,000
Target sequence (P15917 whole entry, looked up): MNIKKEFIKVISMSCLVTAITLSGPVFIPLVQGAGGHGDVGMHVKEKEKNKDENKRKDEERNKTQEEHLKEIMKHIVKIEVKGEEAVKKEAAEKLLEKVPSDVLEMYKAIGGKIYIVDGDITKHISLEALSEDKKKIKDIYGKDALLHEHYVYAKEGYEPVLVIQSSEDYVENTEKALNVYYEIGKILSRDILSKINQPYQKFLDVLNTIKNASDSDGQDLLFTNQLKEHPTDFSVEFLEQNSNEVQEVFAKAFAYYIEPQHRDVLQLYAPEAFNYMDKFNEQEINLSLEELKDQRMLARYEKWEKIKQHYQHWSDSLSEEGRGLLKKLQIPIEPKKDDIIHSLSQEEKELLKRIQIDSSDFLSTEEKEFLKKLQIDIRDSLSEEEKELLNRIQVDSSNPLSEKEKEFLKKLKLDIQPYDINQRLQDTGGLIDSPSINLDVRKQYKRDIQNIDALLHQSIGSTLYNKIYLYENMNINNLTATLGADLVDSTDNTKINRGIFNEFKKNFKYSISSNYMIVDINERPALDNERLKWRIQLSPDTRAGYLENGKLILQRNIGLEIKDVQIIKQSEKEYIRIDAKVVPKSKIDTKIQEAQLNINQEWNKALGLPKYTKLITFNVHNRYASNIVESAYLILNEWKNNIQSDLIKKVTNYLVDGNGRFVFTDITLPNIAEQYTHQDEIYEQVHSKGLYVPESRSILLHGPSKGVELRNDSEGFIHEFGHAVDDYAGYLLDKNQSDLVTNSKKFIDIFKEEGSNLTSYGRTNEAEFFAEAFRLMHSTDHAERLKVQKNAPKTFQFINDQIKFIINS
Numbers stand for hits; 0 = inactive; ? = inconclusive; - = no result shown. Rule as the data show it, unless noted: active = inhibition above about 30%; inconclusive = no clear call, values can overlap the other calls; inactive = below that.

SMILES | 3CLpro inhibitor | CCHFV vOTU inh | BoNT-F LC inh | Autofluor counter | BoNT A protease | Anthrax LF inh2
CCCCNC(=O)C[C@H]1C[C@@]2(C(=O)OC)C(=C[C@H](C3CCCC3)O[C@@H]2C)N(Cc2ccco2)C1=O | - | 0 | - | - | - | -
O=C(NC1CCCCC1)OC[C@@H]1CSCCS(=O)(=O)N1 | - | 0 | - | - | - | -
CCN(CC)CCNC(=O)c1ccc(NC(=O)Cc2ccsc2)cc1 | 0 | 0 | 0 | 0 | 0 | 0
O=C(c1ccco1)n1nc(-c2ccc(Cl)cc2)nc1NCc1ccco1 | 0 | 0 | 0 | 0 | 0 | 0
CCOC(=O)CSc1nc(-c2ccccc2)nc2ccccc12 | 0 | 0 | 0 | 21864 | 0 | 0
CC(=O)c1ccc(NC2c3ncccc3C(=O)N2Cc2ccc(F)cc2)cc1 (stereo unspecified) | 0 | 0 | 0 | 21897 | 0 | 0
CCOC(=O)c1cc(NC(=O)N(C(C)C)C(C)C)c(C)nc1C | 0 | 0 | 0 | 16634 | 0 | 0
COc1ccccc1NC(=O)N1CCN(c2cccc(C(F)(F)F)c2)CC1 | 0 | 0 | 0 | 23145 | 0 | 0
C=CCc1cccc(C=NNC(=O)c2ccco2)c1O | - | 0 | - | - | - | -
CC(C)(C)NC(=S)NCc1cccnc1 | 0 | 0 | 0 | 23776 | 0 | 0
Cc1ccccc1C(=O)N(C)[C@H]1C[C@H]2c3[nH]c4c(-c5ccc6c(c5)OCO6)cccc4c3CCN2C[C@H]1[C@H](C)O | - | 0 | - | - | - | -
CN(C)c1ccc(/C=C/c2cc[n+](C)cc2)cc1 | 0 | 0 | 0 | 16151 | 0 | 0
O=C(CSc1ncn[nH]1)Nc1ccccc1-c1ccccc1 | 0 | 0 | 0 | 0 | 0 | 0
CCOC(=O)CSc1nc2cc(C(=O)N3CCC(C(N)=O)CC3)ccc2c(=O)n1-c1ccccc1 | 0 | - | 0 | 21305 | 0 | 0
CN1CCN(c2nc3c(c(=O)[nH]c(=O)n3C)n2CCCSc2ncccn2)CC1 | 0 | 0 | 0 | 22784 | 0 | 0
CCCCC(=O)Nc1ncc([N+](=O)[O-])s1 | 0 | 0 | 0 | 0 | 0 | 0
Cc1ccc(NC(=O)c2ccccc2)s1 | 0 | 0 | 0 | 24292 | 0 | 0
COC(=O)c1cccc(S(=O)(=O)N2CCC(NC(=O)Nc3cccc(F)c3)CC2)c1 | 0 | 0 | 0 | 17460 | 0 | 0
O=C1Nc2ccccc2CCC1Sc1nnc(-c2ccc(Cl)cc2)s1 (stereo unspecified) | 0 | 0 | 0 | 24726 | 0 | 0
CCc1c(O)nc(SCC(=O)Nc2nc3ccccc3s2)n(C2CCCCC2)c1=O | 0 | 0 | ? | 0 | 0 | 0
COC(=O)C1CCN(C(=O)c2ccc(NC(C)=O)cc2)CC1 | 0 | 0 | 0 | 22006 | 0 | 0
COc1ccc(CC2(CO)CCN(S(=O)(=O)c3c(C)nn(C)c3Cl)CC2)cc1 | 0 | 0 | 0 | 0 | 0 | 0
COc1cc(C2SCC(=O)Nc3c2c(C)nn3-c2ccccc2)cc(OC)c1OC (stereo unspecified) | 0 | 0 | 0 | 19341 | 0 | 0
CCOc1ccc2nc(N3CCCCCC3)sc2c1 | 0 | - | 0 | 16527 | 0 | 0
Cc1ccccc1NC(=O)CSc1nc(N)c(C#N)cc1C#N | 0 | 0 | 0 | 16586 | 0 | 0
SMILES | 3CLpro inhibitor | CCHFV vOTU inh | BoNT-F LC inh | Autofluor counter | BoNT A protease | Anthrax LF inh2
CCOc1cc(NC(=S)Nc2ccccc2)c(OCC)cc1NC(=O)c1ccc(OC)cc1 | 0 | 0 | 0 | 18966 | 0 | 0
CCOC(=O)n1c(SCC(N)=O)nc2ccccc21 | 0 | 0 | 0 | 0 | 0 | 0
CC(C)CNS(=O)(=O)/C=C/c1ccc(F)cc1CNC(=O)OC(C)(C)C | - | 0 | - | - | - | -
COc1ccc(-c2cc(-c3nnc4sc(Cc5cccs5)nn34)[nH]n2)cc1 | - | 0 | - | - | - | -
Cc1ccc(S(=O)(=O)N2CCCC2c2cccc3[nH]cc(C)c23)cc1 (stereo unspecified) | - | 0 | - | - | - | -
O=S(=O)(Nn1c(O)c(C=C2N=c3ccccc3=N2)sc1=S)c1ccccc1 | 0 | 0 | 0 | 0 | 0 | 0
O=C(COCc1ccccc1)N1CC[C@H]2[C@H](CCCN2Cc2cc(F)cc(F)c2)C1 | - | 0 | - | - | - | -
O=C(CSc1ncn[nH]1)Nc1ccccc1Sc1ccccc1 | 0 | 0 | 0 | 23235 | ? | 0
CCOC(=O)Cc1csc(NC(=O)C2C3C=CC(C3)C2C(=O)O)n1 (stereo unspecified) | 0 | 0 | 0 | 0 | 0 | 0
COc1ccc(CCNC(=O)c2cc(CC(C)C)on2)cc1OC | 0 | 0 | 0 | 0 | 0 | 0
O=C(Nc1ccc(S(=O)(=O)NCCc2ccccc2)cc1)c1ccco1 | 0 | - | 0 | 23096 | 0 | 0
NC(=O)CN1C(=O)C(O)(CC(=O)c2ccccc2O)c2ccccc21 (stereo unspecified) | 16 | 0 | 0 | 0 | 0 | 0
Cn1c(=O)oc2cc(S(=O)(=O)N3CCC4(CC3)OCCO4)ccc21 | 0 | 0 | 0 | 22987 | 0 | 0
CN1Cc2nnn(Cc3ccccc3)c2-c2cc(N3CCCC3)ccc2S1(=O)=O | - | 0 | - | - | - | -
O=C(NCc1ccccc1)c1c[nH]c2cc3c(cc2c1=O)OCCO3 | 0 | 0 | 0 | 16706 | 0 | 0
C[C@H](O)[C@@H]1CN2CCc3c([nH]c4c(-c5ccc6c(c5)OCO6)cccc34)[C@@H]2C[C@@H]1N(C)C(=S)NCCc1ccccc1 | - | 0 | - | - | - | -
CC(C)NC(=O)Cn1nc(C(F)(F)F)c2c1CCC2 | 0 | 0 | 0 | ? | 0 | 0
CCn1c(SCc2nc3ccccc3[nH]2)nnc1-c1cccnc1 | 0 | 0 | 0 | 24875 | ? | 0
COc1ccc(NC(=O)CSc2nc(N)c(C#N)cc2C#N)cc1 | 0 | 0 | 0 | 0 | 0 | 0
COc1ccc(OP(=O)(Nc2ccccc2)Nc2ccccc2)cc1 | 0 | 0 | 0 | 17088 | 0 | 0
COC(=O)[C@@]12CCCCC3=C1N(CCC3)C(=O)[C@H]2CC(=O)NCCCCc1ccccc1 | - | 0 | - | - | - | -
COc1ccccc1N1CCN(C(=O)CSc2ncccc2-c2nc3ccccc3[nH]2)CC1 | 0 | 0 | 0 | 21668 | 0 | 0
O=S(=O)(c1ccccc1)N1CCCc2nc(-c3ccccc3)ccc21 | - | 0 | - | - | - | -
COC(=O)c1ccc2c(c1)NC(=O)C(N1CCCCC1)S2 (stereo unspecified) | 0 | 0 | 0 | 22781 | 0 | 0
O=C(CCCSc1nc2ccccc2[nH]1)N1CCN(c2ccccc2)CC1 | 0 | 0 | 0 | 20365 | 0 | 0
Cc1cc(-c2n[nH]c(=S)n2N=Cc2cccc(Oc3ccccc3)c2)n[nH]1 | - | 0 | - | - | - | -
N#Cc1c(N)[nH]c(=S)c(C#N)c1-c1ccccc1 | 0 | 0 | 0 | 20825 | 0 | 0
CSc1ccccc1C(=O)Nc1ccc(C)c(C)c1 | 0 | 0 | 0 | 16135 | ? | 0
Cc1cc(/C(=N/O)C(C)(C)NO)ccc1Cl | 0 | 0 | 0 | 22038 | 0 | 0
COc1ccc(N2C(=O)CCC(C(C)=O)=C2C)cc1 | 0 | 0 | 0 | 22405 | ? | 0
